From PubChem BioAssay AID1236 (Emory University Molecular Libraries Screening Center, 2008)
Among all 220,000 compounds or so, about 800 (0.36%) were called active. For the sample, actives were picked, then their nearest neighbours and some compounds at random. Unmarked numbers belong to inactive results.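 How the source made its calls: active means inhibition above about 50% (limit read from the data); inactive means the rest.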

system: calpain II (m-calpain), Sus scrofa; experiment: inhibitors of pig calpain II, primary screen, biochemical, fluorogenic peptide substrate, 1536-well (AID 1236); details: purified calpain II, 30 min, at 16 µM, hits give high values

With CCCc1cc(-c2n[nH]c(=S)n2Cc2ccccc2)cs1 the inhibition was 67.9% (active).
For Cc1cc(C)c2nc(-c3cccnc3)cc(C(=O)Nc3ccc(S(=O)(=O)Nc4onc(C)c4C)cc3)c2c1, the inhibition was 55.4% (active).
With O=c1cc(N2CCCCC2)c(-c2ccccc2)nn1Cc1cccc(F)c1 the inhibition was 55.9% (active).
Cc1ccc(SCC(=O)c2sc(-c3ccccc3)nc2C)cc1 was tested, and the inhibition was 66.3% (active).
For Cc1[nH]c2ccccc2c1/C=N\NC(=O)Cn1nnc(-c2ccccc2)n1, the inhibition was 54.8% (active).
In the case of COc1ccc(C(=O)Nc2cc(C)ccc2NC(=O)COc2ccccc2)cc1, the inhibition is reported as 51.4% (active).
CO/N=C/c1ccc(N2CCN(C(=O)c3cccc(Cl)c3)CC2)c([N+](=O)[O-])c1 was tested, and the inhibition was 53.5% (active).
For Nc1ccccc1Sc1ccc(C(F)(F)F)cc1[N+](=O)[O-], the inhibition was 87.2% (active).
With Cc1ccc(NC2=C(Cl)C(=O)OC2OC(=O)c2ccccc2C)cc1 (configuration not stated) the inhibition was 66.5% (active).
CCC(=O)Nc1ccc(C(=O)N2CCN(C(=O)c3ccco3)CC2)cc1 was tested, and the inhibition was 50.8% (active).

Point of comparison: O=C(NCCNc1ccc([N+](=O)[O-])cc1)c1cccc2c(Br)cccc12, inhibition -5.43%. Against it:
- CCCc1cc(-c2n[nH]c(=S)n2CC)c2ccccc2n1 — lower, -40.7%
- CCc1cc(-c2n[nH]c(=S)n2CC(C)C)cs1 — higher, 44.2%
- C=CCN(c1ccccc1C(=O)NCC(=O)OCC)S(=O)(=O)c1ccc(C)cc1 — lower, -6.73%
- CCn1c(SCC(=O)Nc2ccc(S(=O)(=O)Nc3onc(C)c3C)cc2)nnc1-c1ccccc1 — lower, -78.3%
- COc1ccc(C(=O)Nc2ccc(S(=O)(=O)Nc3onc(C)c3C)cc2)cc1OC — higher, 29.6%
- Cc1coc2cc3oc(=O)c(CCC(=O)O)c(C)c3cc12 — lower, -98.6%
- O=c1cc(N2CCN(Cc3ccccc3)CC2)c(-c2ccccc2)n[nH]1 — lower, -13.6%
- O=c1c2ccccc2c(-c2ccccc2)nn1Cc1ccccc1 — higher, 11.2%
- COc1cc2sc(C)nc2cc1C — higher, 2.42%
- O=C(COc1ccc(S(=O)(=O)N2CCCCC2)cc1)NCc1ccccn1 — higher, -4.04%
- CC1(C)OC(=O)C(=CSc2ccc(C(C)(C)C)cc2)C(=O)O1 — lower, -10.7%
- CCCOc1ccc(NC(=O)C2OC3OC(C)(C)OC3C3OC(C)(C)OC23)cc1 (configuration not stated) — lower, -15.2%
- NNC(=O)c1cccc(COCC(F)(F)C(F)F)c1 — higher, 20.4%
- Cc1nc(-c2ccccc2)sc1C(=O)/C=C/c1ccccc1 — higher, -0.94%
- Cc1nc(-c2ccc(Cl)cc2)sc1C(=O)CBr — higher, 27.7%
- Cc1ccc(C)c2c1cc(C)c1nnc(SCC(=O)Nc3cccc(C(=O)O)c3)n12 — lower, -13.6%
- CC1(C)CCSC(/C=C/c2ccccc2)=N1 — lower, -19.7%
- CCCN(C(=O)CSc1nnnn1C)c1c(N)n(Cc2ccccc2)c(=O)[nH]c1=O — lower, -5.69%
- C=CCNc1nc(Nc2ccc(Cl)cc2)nc(OC)n1 — lower, -20.2%
- CC1=NNC(=O)C1CCC(=O)N/N=C(\C)c1ccc(Cl)cc1 (configuration not stated) — lower, -20.4%
- O=C(Cn1nnc(-c2ccccc2)n1)N/N=C/c1ccc(-c2ccc(Cl)cc2)o1 — lower, -60.4%
- O=C(Cn1nnc(-c2ccccc2)n1)NCc1ccccc1 — higher, 8.33%
- Cc1nn(Cc2ccc(F)cc2)c(C)c1NC(=O)c1cccnc1Cl — higher, 7.19%
- COc1ccccc1NC(=O)c1c(Br)cnn1C — lower, -19.7%
- O=C1C=CC(=O)N1c1ccc(N2CCCCC2)cc1 — higher, 2.8%
- COc1ccc(OCC(=O)NNC(=O)c2cccc(C)c2)cc1 — higher, 1.17%
- COc1ccc(OCC(=O)NNC(=O)c2ccc(-c3ccccc3)cc2)cc1 — higher, -4.48%
- O=C(O)C1=C[C@H](c2cccs2)C[C@H](OCCCCO)O1 — lower, -6.55%
- O=C(COC(=O)c1cnccn1)Nc1cccc2ccccc12 — lower, -43.3%
- O=C(NC(=S)Nc1ccc(NC(=O)c2cccs2)cc1)c1ccc([N+](=O)[O-])cc1 — higher, 9.92%
- CC1CN/C(=C\C(=O)c2ccc(Br)cc2)C(=O)N1 (configuration not stated) — higher, 14.4%
- O=C(/C=C/c1ccc(Cl)cc1)N1CCN(c2ccccc2[N+](=O)[O-])CC1 — higher, 37.4%
- O=C(c1ccc(Cl)c([N+](=O)[O-])c1)N1CCN(c2ccccc2)CC1 — higher, 14%
- CC1=NN(c2ccccc2)C(=O)C1C(=O)c1ccc([N+](=O)[O-])cc1 (configuration not stated) — higher, 2.01%
- S=c1[nH]nc(Nc2ccccc2)s1 — higher, 31.7%
- COc1ccc(Cl)cc1NC(=O)CN(C)Cc1ccc(OC)c(OC)c1 — higher, 30.5%
- CCS(=O)(=O)c1cc([N+](=O)[O-])c(Sc2ccccc2N)s1 — higher, 3.47%
- O=C(CSc1ccc(C(F)(F)F)cc1[N+](=O)[O-])NCCOc1ccccc1 — lower, -9.45%
- O=C1Nc2ccc([N+](=O)[O-])cc2C1=Nc1cccc(CO)c1 — higher, 21.2%
- CC1=NNC(=O)C1CCC(=O)N/N=C\c1cccc(Cl)c1 (configuration not stated) — higher, -0.56%
- COc1ccc(/C=C(\NC(=O)c2ccc(OCC(C)C)cc2)C(=O)OCc2ccco2)cc1 — higher, 14.9%
- O=C(Nc1nnc(C2CC2)s1)c1ccccn1 — higher, -3.35%
- N#CCCCn1c(O)c(N=NC(=O)C(O)c2ccccc2)c2ccccc21 (configuration not stated) — higher, -3.6%
- O=C(Cn1cncn1)N/N=C/c1c2ccccc2cc2ccccc12 — lower, -113%
- Cc1ccccc1C(=O)OC1OC(=O)C(Cl)=C1Nc1ccccc1 (configuration not stated) — higher, -2.86%
- O=C1OC(OC(=O)c2ccccc2Br)C(N2CCOCC2)=C1Cl (configuration not stated) — higher, -3.83%
- CCOc1ccc(/C=N/OCC(=O)NCc2cccs2)cc1 — higher, 3.21%
- COC(=O)c1sccc1NC(=O)CC1C(=O)NCCN1C(=O)Nc1ccc(F)cc1F (configuration not stated) — lower, -15.5%
- Cc1cc(NC(=O)/C=C/C(=O)N(CC(=O)NC2CCCC2)c2ccc(F)cc2)no1 — higher, 1.62%
- O=C(c1ccc2c(c1)OCO2)N1CCN(C(=O)c2ccco2)CC1 — higher, 14.3%
- CCNC(=S)N1CCN(C(=O)c2ccco2)CC1 — lower, -6.94%
